The campaign covered roughly 360,000 compounds. About 11,000 (3.1%) were called active. Not shown: some 4% with an inconclusive outcome. Calls follow the shape of the dose curve; as a rule, active = well fitted inhibition curve with a large enough effect; inconclusive = small, poorly fitted or top-dose-only effect; inactive = no such curve, though single readings can be large or run the other way. Shown is part of a subset that was picked to be rich in actives.
% is scaled to controls: 0 for no effect and ±100 for the full control effect; potency is read from the fitted curve at half-maximal effect.

The target of the test is Schistosoma mansoni thioredoxin glutathione reductase (TGR) (UniProt Q962Y6). Briefly: qHTS Assay for the Inhibitors of Schistosoma Mansoni Peroxiredoxins. Also: nearly all actives have a fitted effect of over 60% in size. The settings on record: purified TGR, DTNB reduction, TNB absorbance 405 nm; series mostly up to 114 µM; activity change, negative = inhibition: at the top concentration. Summed up: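 First, TGR (20 nM dispensed) and NADPH were mixed with compound. Second, a 15 min room-temperature incubation followed. Third, further NADPH and then DTNB were added to start the reaction. Finally, TNB absorbance was monitored kinetically.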
(qHTS replaces the single test concentration by a dilution series.)
As to `COc1ccc2c(c1)c(=O)c(C(=O)c1ccccc1)cn2CC(=O)Nc1ccc2c(c1)OCCO2`, the “activity change, negative = inhibition” value is -6.11% (inactive).

With `Cc1ccc(C)c(N2CCN(c3ccc4cc(S(=O)(=O)N5CCC(C)CC5)ccc4n3)CC2)c1`, the “activity change, negative = inhibition” value is 3.72% (inactive).

Consider `O=C(CCCCCn1c(=O)[nH]c2ccccc2c1=O)NCCc1c[nH]c2ccccc12`, for which the “activity change, negative = inhibition” value is 1.93% (inactive).

Regarding `CSc1ccc(CCNC(=O)c2ccc3c(c2)nc2n3CCOC2)cc1`, the “activity change, negative = inhibition” value was -0.625% (inactive).

As to `CCOc1ccc(S(=O)(=O)c2cn(Cc3ccccc3)c3ccc(OCC)cc3c2=O)cc1`, the “activity change, negative = inhibition” value was 2.33% (inactive).

For `COc1ccc(CNC(=O)c2cc3c(=O)[nH]c4ccccc4c3s2)cc1`, the “activity change, negative = inhibition” value is -3.05% (inactive).

For `CCOc1ccc(C2c3[nH]c4ccccc4c3CCN2Cc2cccn2-c2ncccn2)cc1` (stereo unspecified), the “activity change, negative = inhibition” value was -22.4% (inactive).

With `COc1cccc(NC(C)=[N+](C)CCNS(=O)(=O)c2ccc(Cl)cc2)c1`, the Potency was 31.6 µM (active).

As to `CCN(CC(=O)Nc1ccc(C)c(S(=O)(=O)N(C)C)c1)Cc1ccccc1`, the “activity change, negative = inhibition” value was -15.6% (inactive).

`Cc1cccc(NC(=O)COC(=O)CCc2ccccc2)c1C`: the “activity change, negative = inhibition” value is -1.65% (inactive).

In the case of `CCc1ccccc1NC(=O)CSc1nnc([C@@H](NC(=O)OC(C)(C)C)C(C)CC)o1` (stereo partly specified), the “activity change, negative = inhibition” value is 1.47% (inactive).

In the case of `COc1ccc(Cn2c(=O)n(-c3ccccc3C)c(=O)c3c4c(sc32)CN(C(C)=O)CC4)cc1`, the “activity change, negative = inhibition” value is 0.349% (inactive).

For `O=C(Nc1ccccc1F)C(c1ccccc1)N1Cc2ccccc2C1=O` (stereo unspecified), the “activity change, negative = inhibition” value was 1.88% (inactive).

Turning to `COc1cccc2c1cc1c(=O)n(CC(=O)N3CCN(c4cccc(Cl)c4)CC3)nc(C)n12`, the “activity change, negative = inhibition” value was -1.68% (inactive).

Turning to `Nc1c(N(Cc2ccco2)C(=O)c2cccc(F)c2)c(=O)[nH]c(=O)n1Cc1ccccc1`, the “activity change, negative = inhibition” value is -25% (inactive).

Turning to `Cc1ccc(C)c(S(=O)(=O)n2cnc3ccccc32)c1`, the “activity change, negative = inhibition” value was 5.84% (inactive).

As to `Cc1ccc(C2c3[nH]c4ccccc4c3CCN2C(=O)c2cccc(C)c2)cc1` (stereo unspecified), the “activity change, negative = inhibition” value was 5.12% (inactive).

Consider `O=CN1CCN(C2CC(=O)N(c3ccc4c(c3)OCO4)C2=O)CC1` (stereo unspecified), for which the Potency is 44.7 µM (active).

On to `Cc1ccc(Cn2c(C)c3cnn(CC(=O)NCc4ccccn4)c(=O)c3c2C)cc1`, for which the Potency is 35.5 µM (active).

Take `COc1ccc(CCN2C(=O)C(C)=C(C)C2=O)cc1OC`: the “activity change, negative = inhibition” value is 0.409% (inactive).

On to `CCCNC(=O)c1ccc(Cn2c(SCC(N)=O)nc3ccccc3c2=O)cc1`, for which the “activity change, negative = inhibition” value was 5.19% (inactive).

On to `O=C1NC(=O)N(Cc2ccco2)C(=O)/C1=C\c1cccn1CCOc1ccccc1`, for which the Potency was 11.2 µM (active).

As for `Cc1ccc(-c2nc(CS(=O)(=O)CC(=O)NCc3ccccc3Cl)c(C)o2)cc1`, the “activity change, negative = inhibition” value was -12.7% (inactive).

Turning to `COc1cc(/C=N/NC(=S)Nc2cccnc2)cc(OC)c1O`, the “activity change, negative = inhibition” value was -21.6% (inactive).

For the compound `O=c1cc(-c2ccccc2)n2c(SCc3ccccc3)nnc2[nH]1`, the “activity change, negative = inhibition” value was -4.13% (inactive).

In the case of `COc1ccccc1NC(=O)CSC1=Nc2ccccc2C2=NC(CC(=O)NCc3cccs3)C(=O)N12` (stereo unspecified), the “activity change, negative = inhibition” value was 3.93% (inactive).

Consider `CC(Sc1oc(-c2ccco2)nc1S(=O)(=O)c1ccc(Br)cc1)c1ccccc1` (stereo unspecified), for which the “activity change, negative = inhibition” value is -2.2% (inactive).

In the case of `CC(C)S(=O)(=O)c1oc(-c2ccc(F)cc2)nc1S(=O)(=O)c1ccc(F)cc1`, the Potency is 2.24 µM (active).

Consider `CCOc1ccc(-c2cc(C)n3nc(C(=O)Nc4ccc(C)c(C)c4)cc3n2)cc1`, for which the “activity change, negative = inhibition” value was -1.55% (inactive).

In the case of `CCc1cccc(C)c1NS(=O)(=O)c1ccc(-c2cc(C)no2)s1`, the “activity change, negative = inhibition” value is -0.715% (inactive).

Consider `CCN1C(=O)[C@@H]2[C@@H](c3ccc(-c4cccc(Cl)c4)cc3)N3CCC[C@@]3(C(=O)OC)[C@@H]2C1=O`, for which the Potency was 22.4 µM (active).

As to `CN(C)S(=O)(=O)c1cc(NC(=O)CN2C(=O)NC3(CCCc4ccccc43)C2=O)ccc1Cl` (stereo unspecified), the “activity change, negative = inhibition” value is -7.41% (inactive).

Consider `CCn1c(COc2ccc(OC)cc2)nnc1SCC(=O)Nc1cc(OC)ccc1OC`, for which the “activity change, negative = inhibition” value is -0.757% (inactive).

On to `Cc1ccc(S(=O)(=O)N2CCN(CC(=O)N/N=C/c3ccc(Br)s3)CC2)cc1`, for which the “activity change, negative = inhibition” value is -2.13% (inactive).

As for `Cc1ccccc1CS(=O)(=O)CC1Nc2ccc(C(=O)NCc3ccc(Cl)cc3)cc2NC1=O` (stereo unspecified), the “activity change, negative = inhibition” value was -2.2% (inactive).

On to `CNC(=S)N/N=C/c1ccc(OCc2ccccc2)c(Br)c1`, for which the “activity change, negative = inhibition” value is -6.28% (inactive).

With `COC(=O)C1=C(C)N(C(C)c2ccccc2)C(=O)/C1=C\c1ccco1` (stereo unspecified), the Potency was 31.6 µM (active).

In the case of `COc1ccc(-c2nc(C)c(CCNC(=O)c3ccc(C(F)(F)F)cc3)s2)cc1OC`, the “activity change, negative = inhibition” value was 3.68% (inactive).

For the compound `Cc1ccccc1NC(=O)Cn1c(=O)n(CCc2ccccc2)c(=O)c2ccccc21`, the “activity change, negative = inhibition” value was 8.99% (inactive).

Regarding `Cc1c(Cl)cccc1NC(=O)NCc1ccc(C)n1C`, the Potency was 35.5 µM (active).

For the compound `COc1ccccc1C(=O)Nc1ccc(OCc2nnc3c4ccccc4c(C)nn23)cc1`, the “activity change, negative = inhibition” value was -1.05% (inactive).

For the compound `O=C(/C=C\NCC(=O)c1ccccc1)c1ccccc1`, the Potency is 28.2 µM (active).

Regarding `Cc1ccc(S(=O)(=O)Cn2nnnc2CN2CCN(Cc3ccc4c(c3)OCO4)CC2)cc1`, the Potency entry was “inactive”.

Regarding `Cc1ccccc1OCCSc1nc2ccc(NC(=O)c3ccco3)cc2s1`, the “activity change, negative = inhibition” value is 4.23% (inactive).

`C=CCn1c(CSc2nc3ccccc3s2)nnc1SCC(=O)NCc1ccco1`: the Potency was 11.2 µM (active).

On to `COc1cc(NC(=O)Nc2ccc(C)cc2)cc([N+](=O)[O-])c1`, for which the “activity change, negative = inhibition” value was -6.62% (inactive).

As for `O=C(c1cccc(S(=O)(=O)Nc2ccccc2Cl)c1)N1CCN(C(=O)c2ccco2)CC1`, the Potency was 31.6 µM (active).

In the case of `O=C(CCCCn1c(=O)c2ccccc2n(CC(=O)Nc2cccc(C(F)(F)F)c2)c1=O)NCc1ccc2c(c1)OCO2`, the “activity change, negative = inhibition” value is -1.07% (inactive).

For the compound `COc1ccc(N2C(=O)C3CCCN3C2c2cccs2)cc1` (stereo unspecified), the “activity change, negative = inhibition” value is 9.2% (inactive).

For `CCOc1ccccc1CNC(=O)C1CCCN(S(=O)(=O)c2ccc3c(ccn3C)c2)C1` (stereo unspecified), the “activity change, negative = inhibition” value is 2.74% (inactive).

For `CCC(C)(C)n1nnnc1C(c1ccc(OC)c(OC)c1)N1CCN(C(=O)c2ccco2)CC1` (stereo unspecified), the “activity change, negative = inhibition” value was -29.5% (inactive).

Regarding `CCN(CC(=O)Nc1cccc(S(=O)(=O)N2CCCCC2)c1)Cc1ccccc1`, the “activity change, negative = inhibition” value is 8.89% (inactive).

On to `CCOc1ccc(OCC)c(NS(=O)(=O)c2ccc3[nH]c(=O)ccc3c2)c1`, for which the “activity change, negative = inhibition” value was 5.65% (inactive).

On to `COc1cc(CNCCSc2nnnn2C)ccc1OCc1ccc(Cl)cc1Cl`, for which the “activity change, negative = inhibition” value was 0.744% (inactive).

As for `COc1ccc(OC)c(NC(=O)CN2CCCN(Cc3cc(C)ccc3C)S2(=O)=O)c1`, the “activity change, negative = inhibition” value was 0.344% (inactive).

In the case of `CCCCOc1ccc(C(=O)N2CC(=O)Nc3ccc(Br)cc3C2c2ccc(F)cc2)cc1` (stereo unspecified), the “activity change, negative = inhibition” value was 3.05% (inactive).

As to `CCOc1ccc(S(=O)(=O)Nc2ccc3oc4c(c3c2)CC(C)CC4)cc1` (stereo unspecified), the “activity change, negative = inhibition” value is 5.54% (inactive).

As to `C/C(CCC(=O)OC[C@H]1O[C@H](C#Cc2ccccc2)C=C[C@@H]1Oc1ccc(C)cc1)=N\OC[C@@H](O)[C@H]1O[C@@H]2OC(C)(C)O[C@@H]2[C@H]1O`, the Potency is 2.51 µM (active).

As for `COc1ccc(-c2cc(C(F)(F)F)nc(SCC(=O)N(C)Cc3ccccc3)n2)cc1OC`, the “activity change, negative = inhibition” value was -0.774% (inactive).

`O=C(NCc1ccco1)C1CCCN(S(=O)(=O)c2cccc3nonc23)C1` (stereo unspecified): the Potency is 22.4 µM (active).

For the compound `COc1ccc(COCC(O)CN2CCC(C(N)=O)CC2)cc1` (stereo unspecified), the “activity change, negative = inhibition” value was 8.49% (inactive).
